Test results as given in PubChem BioAssay (Tox21).
Results filed as inconclusive are left out. Activity calls are given as the source filed them. Calls come from the whole dose curve; as a rule, active = well fitted cell-killing curve with a large enough effect in the repeat runs; inconclusive = weak or mixed curves, or effect the other way; inactive = no such curve, though single readings can be large or run the other way.

Experiment: qHTS assay to identify small molecule antagonists of the vitamin D receptor (VDR) signaling pathway - cell viability counter screen (AID 743225); note: nearly all actives have a fitted effect of over 50% in size
Conditions: VDR-bla HEK293T viability, CellTiter-Glo luminescence, 16 h; series mostly up to 61 µM; viability change, negative = cytotoxic: at the top concentration
Excerpt: U.S. Tox21 Program National Center for Advancing Translational Sciences [NCATS] NIH Chemical Genomics Center [NCGC] U.S. Environmental Protection Agency [EPA] National Institutes of Environmental Health Sciences [NIEHS] National Toxicology Program [NTP] U.S. Food and Drug Administration [FDA] Tox21 Assay Overview: The vitamin D receptor (VDR), a member of nuclear hormone receptor superfamily, plays a critical role in calcium homeostasis and bone metabolism. It is also involved in cell differentiation and growth, and thrombogenicity. To identify the compounds that inhibit VDR signaling, the VDR-UAS-bla HEK 293T cell line (Invitrogen, Carlsbad, CA, USA) containing a beta-lactamase reporter gene under the control of an upstream activator sequence (UAS) was used to screen the Tox21 10K compound library. The cytotoxicity of the Tox21 compound library against the VDR-bla cell line was tested in parallel by measuring the cell viability using CellTiter-Glo assay (Promega, Madison, WI) in the same wells.
Tox21 Assay Protocol Summary: VDR-bla cells were dispensed at 2,000 cells/5 uL of assay medium per well into black wall/clear-bottom 1536-well plates using a Multidrop Combi (Thermo Fisher Scientific, Waltham, MA) dispenser. After the assay plates were incubated at a 37C and 5% CO2 for 4 h, 23 nL of compounds dissolved in DMSO, positive controls or DMSO only was transferred to the assay plate by a Pintool station (Kalypsys, San Diego, CA), followed by addition of 1 uL of 1-alpha, 25-Dihydroxy Vitamin D3 (3 nM, final concentration in the wells) using a Bioraptr Flying Reagent Dispenser (FRD) workstation (Beckman Coulter, Indianapolis, IN). The plates were incubated at 37C and 5% CO2 for 16 h, and then 1 uL of LiveBLAzerTM B/G FRET substrate was added using a Bioraptr FRD. The plates were incubated at room temperature for 2 h and fluorescence intensity was measured by an Envision plate reader (PerkinElmer, Shelton, CT). For cell viability readout that measures cytotoxicity, 3 ul/well of CellTiter-Glo reagent was added into the assay plates using a Bioraptr FRD. After 30 min incubation at room temperature, the luminescence intensity in the plates was measured using a ViewLux plate reader (PerkinElmer).
% is set by controls: 0 for no effect and ±100 for the full control effect; potency is the fitted concentration of half-maximal effect.

Row | SMILES | viability change, negative = cytotoxic | Potency
1 | Cc1cc(O)ccc1O | 14.3% [at 78.8 µM] (inactive) | 
2 | CN(C)CCN1C(=O)c2ccccc2N(C)c2ccccc21 | -23.8% (inactive) | 
3 | COC(=O)c1nc(Cl)c(Cl)nc1N |  | 23.9 µM (active)
4 | CC(=O)Oc1ccc([N+](=O)[O-])cc1CCl | 0.182% (inactive) | 
5 | FC(F)(F)c1ccccc1Cl | -1.95% [at 78.8 µM] (inactive) | 
6 | C=C1CCC2CC1C2(C)C (stereo not given) | -4.56% (inactive) | 
7 | COc1ccc(OC(=O)N(CC(=O)O)Cc2ccc(OCCc3nc(-c4ccccc4)oc3C)cc2)cc1 | 0.46% (inactive) | 
8 | C=COCC(C)C | 9.34% [at 78.8 µM] (inactive) | 
9 | CC[C@]1(O)C[C@H]2CN(CCc3c([nH]c4ccccc34)[C@@](C(=O)OC)(c3cc4c(cc3OC)N(C=O)[C@H]3[C@@](O)(C(=O)OC)[C@H](OC(C)=O)[C@]5(CC)C=CCN6CC[C@]43[C@@H]65)C2)C1 | 3.12% (inactive) | 
10 | CN1CCCN=C1COC(=O)C(O)(c1ccccc1)C1CCCCC1 (stereo not given) | -19.8% (inactive) | 
11 | CC[N+](CC)(CCNC(=O)C(=O)NCC[N+](CC)(CC)Cc1ccccc1Cl)Cc1ccccc1Cl | 0.438% (inactive) | 
12 | NNC(=O)CP(=O)(c1ccccc1)c1ccccc1 | -0.751% (inactive) | 
13 | CC(=O)c1ccc([N+](=O)[O-])cc1 | -2.75% (inactive) | 
14 | CC(C)=CCC/C(C)=C/CC/C(C)=C/CCC(=O)OC/C=C(\C)CCC=C(C)C | -3.3% (inactive) | 
15 | CC(=O)Nc1ccc(C)cc1C | -0.364% (inactive) | 
16 | Nc1cccc2c1CN(C1CCC(=O)NC1=O)C2=O (stereo not given) | -3.76% (inactive) | 
17 | CCCCCCCC/C=C\CCCCCCCCO | -12.1% (inactive) | 
18 | O=C1C(=O)c2ccccc2C(O)=C1C1CCC(c2ccc(Cl)cc2)CC1 (stereo not given) |  | 5.35 µM (active)
19 | Cc1[nH]cnc1CN1CCc2c(c3ccccc3n2C)C1=O | 7.83% (inactive) | 
20 | C/C=C(/C(=C/C)c1ccc(O)cc1)c1ccc(O)cc1 | -22.7% (inactive) | 

Row | SMILES | viability change, negative = cytotoxic | Potency
21 | CC(C)Nc1cccnc1N1CCN(C(=O)c2cc3cc(NS(C)(=O)=O)ccc3[nH]2)CC1 | -4.79% (inactive) | 
22 | CC/C=C1/OC(=O)c2ccccc21 | 13.6% (inactive) | 
23 | CC(=O)c1cc2ccccc2s1 | 0.0256% (inactive) | 
24 | CCOC(=O)c1ccccc1C(=C1C=C(Br)C(=O)C(Br)=C1)c1cc(Br)c(O)c(Br)c1 | -2.62% (inactive) | 
25 | C[C@@H]1CN(CCCn2c3ccccc3c3ccccc32)C[C@H](C)N1 |  | 23.9 µM (active)
26 | CC(C)(C)CC(=O)OCC(=O)[C@@]1(O)CC[C@H]2[C@@H]3CCC4=CC(=O)C=C[C@]4(C)[C@H]3[C@@H](O)C[C@@]21C | 0.438% (inactive) | 
27 | O=C1CCCCCCCCCCOCCCCO1 | -21.6% (inactive) | 
28 | O=C(OC(=O)c1ccccc1)c1ccccc1 | 0.228% [at 78.8 µM] (inactive) | 
29 | C[C@@]12CCC[C@H]1[C@@H]1CC[C@H]3C[C@@H](O)CC[C@]3(C)[C@H]1CC2 | -9.43% (inactive) | 
30 | C[C@@H]1CC(=O)NN=C1c1ccc(NN=C(C#N)C#N)cc1 |  | inactive
31 | CN1CC(=O)N2[C@H](c3ccc4c(c3)OCO4)c3[nH]c4ccccc4c3C[C@@H]2C1=O | 0.804% (inactive) | 
32 | CCC1CO1 (stereo not given) | 4.49% (inactive) | 
33 | C1C[C@@H]2[C@H]3CC[C@H](C3)[C@@H]2C1 | -0.327% (inactive) | 
34 | CC1(CN2CCC(n3c(=O)[nH]c4ccccc43)CC2)OCc2ccccc2-n2cccc21 (stereo not given) | -8.52% (inactive) | 
35 | CC(O)c1ccccc1 (stereo not given) | -6.8% [at 78.8 µM] (inactive) | 
36 | Clc1cc(Cl)nc(Cl)n1 | -19.9% [at 78.8 µM] (inactive) | 
37 | CC(=O)OCCN(CCOC(C)=O)c1ccc(N=Nc2ccc([N+](=O)[O-])cc2C#N)cc1 | -3.64% (inactive) | 
38 | C=C(C)C(=O)OCCOCCOC(=O)C(=C)C | -1.21% (inactive) | 
39 | CCn1cc(C(=O)O)c(=O)c2cc(F)c(N3CCNCC3)cc21 | -4.61% (inactive) | 
40 | CC(=O)OCC[N+](C)(C)C | 17.1% (inactive) | 
